{
  "source": "PubChem BioAssay (NCI)",
  "note": "About 83,000 compounds went through this panel and 20% of them were active in at least one assay; those are over-represented in the sample as a whole.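 Each cell line was grown in a 96-well plate and treated with one concentration of compound for 48 hours. Values below 10 were considered active.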 Active and inactive are the calls of the source.",
  "data": [
    {"tested_on": "ACHN renal", "assay": "NCI-60 one-dose screen, 48 h (100 = growth as untreated, 0 = no growth, -100 = all killed)", "conditions": "10 µM unless noted", "description": "Growth inhibition of the ACHN human tumor cell line is measured as a screen for anti-cancer activity. Cells are grown in 96 well plates and exposed to the test compound for 48 hours. Compounds are tested at a single concentration, which is 10^-5 M for most compounds. The reported endpoint is percent growth (GI% or GIPRCNT), where numbers from 0 - 100% represent growth inhibition, and numbers from -100% - 0 represent cell death. For example, a value of 40 represents 60% growth inhibition. A value of 0 means no net growth occurred over the course of the experiment. A value of -40 indicates 40% of cells at the beginning of the experiment died by the end of the experiment. A value of -100 means all cells are dead at the end of the experiment.\nNCI-60 Human Tumor Cell Lines Screen was performed using the standard one-dose NCI protocol, which is described in more detail at https://dtp.cancer.gov/discovery_development/nci-60/default.htm.\nCompounds with GIPRCNT values below 10 were considered active. Activity score was based on GIPRCNT using the following formula: […]\nScore is 0 for GIPRCNT values of 100 or above, 50 for GIPRCNT values of 0, and 100 for GIPRCNT values of -100.", "values": [
      {"smiles": "C(=N\\Nc1nnc2n1N=C(c1ccccc1)CS2)/c1ccc(OCc2ccccc2)cc1", "growth": "112% (inactive)"},
      {"smiles": "[2H]C([2H])([2H])Oc1ccc(/C=C/C(=O)/C=C(O)/C=C/c2ccc(OC([2H])([2H])[2H])c(OC([2H])([2H])[2H])c2)cc1OC([2H])([2H])[2H]", "growth": "40.2% (inactive)"},
      {"smiles": "CCOC(=O)c1c(C)n2c(=O)cc(C)c3c(OC(C)=O)c(OC(C)=O)cc1c32", "growth": "58.3% (inactive)"},
      {"smiles": "COc1ccc2c(O)cc3c(c2c1)[C@H](CCl)CN3C(=O)c1cc2cc(NC(=O)CCN3CCOCC3)ccc2[se]1", "growth": "-1.81% (active)"},
      {"smiles": "Cn1ncc(CC(=O)O)c1-n1nnc2cc(Cl)ccc2c1=O", "growth": "94.3% (inactive)"},
      {"smiles": "CN(CCNc1ccc(C(=N)N)cc1)c1ccc(C(=N)N)cc1", "growth": "78.4% (inactive)"},
      {"smiles": "COc1cccc2cc(N(C)c3ncnc4ccccc34)ccc12", "growth": "6.07% (active)"},
      {"smiles": "O=c1[nH]c(CN2CCN(c3ccccc3)CC2)nc2c(Br)cc(Br)cc12", "growth": "101% (inactive)"},
      {"smiles": "O=C1/C(=C/c2ccc(Br)cc2)COc2ccc(O)cc21", "growth": "86.7% (inactive)"},
      {"smiles": "COc1cc2nc3cc([N+](=O)[O-])ccc3c(NCCCNCCO)c2cc1OC", "growth": "2.87% (active)"},
      {"smiles": "O=C(Cn1cc(CSc2nc3ccccc3o2)nn1)Nc1ccc([N+](=O)[O-])cc1", "growth": "95.2% (inactive)"},
      {"smiles": "O=C(Nc1cccc(Cl)c1)Oc1c(Cl)c(Cl)c(Cl)c(Cl)c1Cl", "growth": "95.6% (inactive)"},
      {"smiles": "N#C/C(=C/C=C/c1ccccc1)S(=O)c1ccccc1", "note": "(stereo not given)", "growth": "-74.4% (active)"},
      {"smiles": "O=c1ccc2c(ccc3ncccc32)o1", "growth": "95.6% (inactive)"},
      {"smiles": "N#Cc1nn(-c2ccccn2)c(N)c1C#N", "growth": "99.6% (inactive)"},
      {"smiles": "COc1ccc(S(=O)(=O)NC2c3ccccc3CC2O)cc1OC", "note": "(stereo not given)", "growth": "105% (inactive)"},
      {"smiles": "O=C1C2C(c3cccs3)C=C(c3ccc(Cl)cc3)N2C(=S)N1c1ccccc1", "note": "(stereo not given)", "growth": "95.5% (inactive)"},
      {"smiles": "C=C(c1ccc(C(=O)O)c(F)c1)c1cc2c(cc1C)C(C)(C)C=CC2(C)C", "growth": "83.4% (inactive)"},
      {"smiles": "COC(=O)c1cc(-c2cc(OC)c(OC)c(OC)c2)[nH]c1N/N=C/c1c(Cl)cccc1Cl", "growth": "10.1% (inactive)"},
      {"smiles": "C=C(C)[C@@H]1CC[C@]2(COCCCNCCCN)CC[C@]3(C)[C@H](CC[C@@H]4[C@@]5(C)CC[C@H](OCCCN)C(C)(C)[C@@H]5CC[C@]43C)[C@@H]12", "growth": "-72.4% (active)"},
      {"smiles": "CCN1C(=O)N(CC)C2C1NN=c1s/c(=C\\c3ccc(F)cc3)c(=O)n12", "note": "(stereo not given)", "growth": "35.2% (inactive)"},
      {"smiles": "CCN1CCN(c2cc(C(=O)Nc3cccc(Nc4ccc5c(OC)cccc5n4)c3)cc(C(F)(F)F)c2)CC1", "growth": "12.5% (inactive)"},
      {"smiles": "CCOC(=O)C1=CCC(n2cc(F)c(=O)[nH]c2=O)O1", "note": "(stereo not given)", "growth": "103% (inactive)"},
      {"smiles": "COc1ccc(-c2cc(-c3ccc(Nc4nc(Nc5ccc(Cl)cc5)nc(Nc5ccc(Cl)cc5)n4)cc3)no2)cc1", "growth": "83.6% (inactive)"},
      {"smiles": "CCCS(=O)(=O)Nc1cccc(Nc2ncnc3cc(NC(=O)CCl)ccc23)c1Cl", "growth": "-94.4% (active)"},
      {"smiles": "CN1CC(c2ccccc2)C(C(=O)c2ccc(Br)cc2)C12C(=O)Nc1ccccc12", "note": "(stereo not given)", "growth": "100% (inactive)"},
      {"smiles": "CNc1nc2ncc(-c3c(C)noc3C)cc2n1Cc1ccccc1", "growth": "42.1% (inactive)"},
      {"smiles": "CO[C@]12C=C/C(=C(/C(=O)OCc3cccnc3)C(=O)CCCCCCCC[C@]3(OC)C=C/C(=C(/C(=O)OCc4cccnc4)C(=O)CCCCCCCC1)O3)O2", "growth": "-73.6% (active)"},
      {"smiles": "CN(C)c1ccc(/C=N/NC(=O)CSc2nc3sc4c(c3c(=O)n2-c2ccccc2)CCCCC4)cc1", "growth": "24.6% (inactive)"},
      {"smiles": "COC(=O)c1c(C)nc(C)c2c1C(=O)C(Br)=C(NCCN1CCOCC1)C2=O", "growth": "97.9% (inactive)"},
      {"smiles": "NCCNc1ccc([N+](=O)[O-])cc1", "growth": "108% (inactive)"},
      {"smiles": "CCCC1Cc2cc(-n3nc(C)c4c3CC(C)(C)CC4=O)cc(NC3CCC(O)CC3)c2C(=O)N1", "note": "(stereo not given)", "growth": "29.3% (inactive)"},
      {"smiles": "Cc1ccc(C23CCC(=O)N2CCc2cncn23)cc1", "note": "(stereo not given)", "growth": "105% (inactive)"},
      {"smiles": "Nc1c(C(=O)c2ccc(Cl)cc2)sc(Nc2ccccc2)c1-c1nc2ccccc2s1", "growth": "26.2% (inactive)"},
      {"smiles": "COc1cccc(C2C3=C(COC3=O)N(CCO)c3cc4c(cc32)OCCO4)c1", "note": "(stereo not given)", "growth": "24.8% (inactive)"},
      {"smiles": "CC(C)C(=O)Nc1ncc(C(=O)NCCN(Cc2ccccc2)C(=O)c2ccc(S(=O)(=O)Nc3ccccc3)cc2)s1", "growth": "101% (inactive)"},
      {"smiles": "Cn1cc(-c2nc(-c3c[nH]c4c(Cl)nccc34)cs2)c2ccccc21", "growth": "107% (inactive)"},
      {"smiles": "CO[C@H]1/C=C/O[C@@]2(C)Oc3c(C)c(O)c4c(O)c(c5c(nc6cc(C)ccn65)c4c3C2=O)NC(=O)/C(C)=C\\C=C\\[C@H](C)[C@H](O)[C@@H](C)C(O)[C@@H](C)[C@H](OC(C)=O)[C@@H]1C", "note": "(stereo not given in full)", "growth": "99.5% (inactive)"},
      {"smiles": "O=C(NS(=O)(=O)c1ccccc1)n1cc(-c2ccncc2)c(-c2cc(O)cc(Cl)c2)n1", "growth": "84.5% (inactive)"},
      {"smiles": "O=C1OCC2=C1C(c1cccc(F)c1)c1cc3c(cc1N2CCO)CCC3", "note": "(stereo not given)", "growth": "22.8% (inactive)"}
    ]}
  ]
}
